# Bioassay records as filed in PubChem BioAssay.
# VP16 counter = Gal4-VP16 reporter inhibition counter-screen; Drosophila S2 Gal4-VP16 UAS-luciferase, luminescence, 20 h; Potency, µM (top dose mostly 53.6 µM), for the others: top-dose activity, negative = inhibition, hits mostly inhibitors; hit rate 3.5% among 310,000;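 also: Gal4-VP16 expression switched on by copper sulfate through the metallothionein promoter; potency is read from the fitted curve at half-maximal effect; % is scaled to controls: 0 for no effect and ±100 for the full control effect; nearly all actives have a fitted effect of over 50% in size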
# Chronic BCR inh = inhibitors of chronic active B-cell receptor signaling. AID 493014. ABC-DLBCL IkBa-CBG/CBR reporter, luminescence ratio, 4 h. hit rate 0.05% among 340,000. Potency, µM (titrated, usually from 46.1 µM), for inactives: at the top dose activity change, negative = inhibition, most hits filed as inhibitors; active = well fitted inhibition curve with a large enough effect in the signal ratio, with a control signal flat, not every such curve was filed as active; inconclusive = small, poorly fitted or top-dose-only effect, or effect the other way, or a change in a side signal; the % refers to the signal ratio;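 also: potency is read from the fitted curve at half-maximal effect; plate controls were basal doxycycline-induced cells for no effect and cells given 10 µM MG132 for full effect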
#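 Doxycycline induced both beetle luciferases in TMD8 lymphoma cells; IKK-driven degradation limits the IkappaBalpha-fused green signal, while red luminescence normalises for cell number and nonspecific effects. Compounds tested up to 46 uM, 4 hrs.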
# RORgamma inh = ROR gamma (mouse) transcription inhibition. Potency, µM (series often up to 53.6 µM), inactives show at the top dose activity change, negative = inhibition, most hits filed as inhibitors. hit rate 5.4% among 310,000. AID 2551. Drosophila S2 Gal4-RORgamma UAS-luciferase reporter, 20 h; also: potency is read from the fitted curve at half-maximal effect; % is scaled to controls: 0 for no effect and ±100 for the full control effect; nearly all actives have a fitted effect of over 60% in size
# Target sequence (P51450 whole entry, looked up, the tested form may be a part): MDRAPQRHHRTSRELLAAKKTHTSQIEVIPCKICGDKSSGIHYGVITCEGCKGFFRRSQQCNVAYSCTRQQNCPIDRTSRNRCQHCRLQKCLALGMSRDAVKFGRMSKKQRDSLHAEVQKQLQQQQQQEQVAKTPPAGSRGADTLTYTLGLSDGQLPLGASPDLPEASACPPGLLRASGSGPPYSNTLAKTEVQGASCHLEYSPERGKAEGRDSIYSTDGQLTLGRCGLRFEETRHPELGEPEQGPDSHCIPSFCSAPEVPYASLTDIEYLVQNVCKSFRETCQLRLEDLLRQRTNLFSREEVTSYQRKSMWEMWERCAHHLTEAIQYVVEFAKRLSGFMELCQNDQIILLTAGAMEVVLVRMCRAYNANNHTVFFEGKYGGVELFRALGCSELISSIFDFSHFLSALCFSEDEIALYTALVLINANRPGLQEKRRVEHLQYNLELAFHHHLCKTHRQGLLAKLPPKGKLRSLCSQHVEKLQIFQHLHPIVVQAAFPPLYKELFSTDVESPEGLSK
#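 Stable Schneider cell line, Gal4 DNA-binding domain fused to ROR gamma, UAS-luciferase. Cmpd 1 hr RT → CuSO4 700 uM final → 20 hr RT → luciferase reagent 10 min → luminescence.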
# SW480 rerep = inducers of DNA re-replication in SW480 colon cancer cells | SW480 DNA re-replication, Hoechst DNA content imaging, 48 h | Potency, µM (series often up to 46.1 µM), for inactives: at the highest dose re-replication activation, usual class: activators | AID 624297 | hit rate 1.8% among 340,000; also: potency is read from the fitted curve at half-maximal effect; % of control where 0% means no effect; nearly all actives have a fitted effect of over 55% in size
#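 DNA re-replication was detected as more nuclei of elevated Hoechst intensity after 48 hr exposure to compound (23 nL pinned per well of 250 cells).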
# Giardia killer = kills Giardia lamblia. Giardia lamblia trophozoite viability. hit rate 0.15% among 340,000. activity change, % at 7.66 µM, hits read low; in the data active = activity change below about -80%; inconclusive = between about -30% and that limit;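 also: parasites exposed to compound for two days anaerobically before the ATP read; % is scaled to controls: 0 for no effect and ±100 for the full control effect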
#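 Media and compound were dispensed first, then trophozoites at 100 cells/well; plates sat 48 hrs at 37 deg C without oxygen before ATP luminescence reagent was added and read after 15-30 min at room temperature.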
# MCF10A rerep = induces DNA re-replication in MCF 10a normal breast cells | MCF 10A DNA re-replication, Hoechst nuclear intensity, 48 h | Potency, µM (series often up to 46.1 µM), for the others: top-dose activity, positive = re-replication, usual class: activators | hit rate 2.9% among 350,000 | AID 624296; also: potency is read from the fitted curve at half-maximal effect; % of control where 0% means no effect; nearly all actives have a fitted effect of over 50% in size
# * hit, by the source's call; ? = inconclusive; . = no result shown; ! = not active in a repeat; [ ] = dose if it differs, or a comment. An excerpt weighted towards active compounds, which were near 8.3% of everything screened. Unless noted, calls follow the shape of the dose curve; as a rule, active = well fitted curve in the direction sought with a large enough effect; inconclusive = small, poorly fitted or top-dose-only effect, or another doubt; inactive = no such curve, though single readings can be large; an effect the other way counts as inactive or inconclusive.
SMILES,VP16 counter,Chronic BCR inh,RORgamma inh,SW480 rerep,Giardia killer,MCF10A rerep
O=C(NC1=NCCS1)c1ccccc1Cl,2.4%,-6.1%,-1.0%,-2.2%,5.6,4.7%
CCOC(=O)Nc1ccc2c(c1)N(C(=O)N1CCN(C)CC1)c1ccccc1S2,-3.0%[0.365 µM],?,-11.0%,-1.8%,-9.7,-177.4%[0.0737 µM]
O=C1Nc2ccc(Br)cc2/C1=C/C(=O)c1ccc2c(c1)OCO2,?,?,11.2µM*,?,-3.7,3.66µM*
CC(C)(C)OC(=O)NCCCC[C@H](NC(=O)c1nc[nH]c1C(=O)NC(c1ccccc1)c1ccccc1)C(=O)OC(C)(C)C,?,16.0%,10µM*,?,51.5,26.1%
COCCCn1cnc2c(c1=O)c1nc3ccccc3nc1n2-c1ccccc1,-5.6%,3.1%,6.4%,0.5%[9.22 µM],-20.6,-3.8%
CCCN1CCC(=O)N(C(CSc2ccc(Br)cc2)Cc2ccccc2)CC1 (centres undefined),-8.8%,.,23.2%,.,0.9,.
COC(=O)[C@@]1(Cc2ccc(OC)cc2)[C@H]2c3cc(C(=O)N4CCCC4)n(Cc4cc(F)cc5c4OCOC5)c3C[C@H]2CN1C(=O)c1ccccc1,?,.,25.4%,.,.,.
Cc1cccc(N(CC(O)CON=C2c3ccccc3-c3ccccc32)S(C)(=O)=O)c1 (centres undefined),-13.0%,-28.7%,18.0%,?,0.0,16.4µM*
CN(CC1CCOCC1)C(=O)c1ccc2nc(Cc3cccc(Cl)c3)oc2c1,-9.6%,-4.8%,16.4%,9.7%,11.0,18.4µM*
Cc1cc(C(=O)NC2Cc3ccccc3C2)c(C)o1,-2.3%,-0.6%,8.4%,1.3%,-3.1,-0.6%
CCOC(=O)N1N=C(c2ccc(OC)cc2)CC1(O)C(F)(F)F (centres undefined),?,10.2%,?,-76.0%,-25.1,-1.1%
COc1ccc2nc(N/C(N)=N/C(=S)Nc3ccccc3)nc(C)c2c1,4.47µM*,-2.4%,0.794µM*,2.7%,-16.9,13.4%
O=[N+]([O-])c1ccc(Cl)cc1Sc1ccccn1,11.2%,-0.8%,6.9%,1.5%,-6.6,8.1%
Cc1oc(-c2cccc(Cl)c2)nc1CN(C)C1CCOC1 (centres undefined),-3.0%,-0.3%,?,3.3%,17.1,-0.4%
CC(Sc1nnc2ccccn12)C(=O)Nc1ccc2c(c1)OCCO2 (centres undefined),19.8%,-19.5%,15.6%,-5.7%,8.3,0.6%
O=C(NC(=S)Nc1sc2c(c1C(=O)O)CCCC2)c1ccccc1,-3.9%,?,29.4%,-19.3%[1.84 µM],7.1,?
Cc1ccsc1/C=N/NC(=O)c1nnn(-c2nonc2N)c1-c1ccc2c(c1)OCO2,?,?,10µM*,?,?,0.3%
COC(=O)C1C(c2ccc(OC)cc2)Nc2nnc(C(F)(F)F)n2C1(C)O (centres undefined),-16.3%,?,-0.2%,1.6%,0.0,2.6%
CCc1ccc(CCC(=O)Nc2ncc(Cc3ccccc3Cl)s2)o1,?,?,?,4.61µM*,-1.4,1.64µM*
COc1cc(/C=C/C(=O)O)ccc1O,4.0%,.,1.7%,?,-1.1,?
S=C(NCc1ccccn1)Nc1cccc(Cl)c1,12.6µM*,5.4%,6.31µM*,-4.2%,-9.9,3.6%
Cc1ccc(CNS(=O)(=O)c2c(C)[nH]c(C)c2C(=O)N2CCCCC2)o1,-1.4%,-0.3%,-5.1%,-9.0%,-25.7,1.6%
S=C(NN=Cc1ccc2c(c1)OCO2)NN=Cc1ccc2c(c1)OCO2,.,.,.,?,-2.3,10.2%
O=S(=O)(NC1CC1)c1ccc(S(=O)(=O)N2CCCC3(CCCCC3)C2)cc1,?,?,?,?,8.8,14.6µM*
O=C1NC(=S)S/C1=C\c1ccc(SCc2ccccc2)o1,?,?,-24.1%,?,-12.0,3.66µM*
SMILES,VP16 counter,Chronic BCR inh,RORgamma inh,SW480 rerep,Giardia killer,MCF10A rerep
N#Cc1ccc(COC(=O)c2ccccn2)cc1,3.8%,4.1%,0.7%,.,.,.
COc1ccc(OCC(=O)NNC(=O)c2cccs2)cc1,3.2%,0.5%,-3.9%,-3.2%[9.22 µM],3.7,-2.6%
CC(NC(=O)c1ccco1)C(=O)N(C)Cc1ccc(C(F)(F)F)cc1 (centres undefined),-2.5%,-3.8%,13.0%,10.6%,-18.2,0.1%
CSCCOC(=O)c1[nH]c2c(c1C)C(=O)CC(c1ccco1)C2 (centres undefined),2.9%,?,?,1.3µM*,-3.0,?
COc1cc([N+](=O)[O-])ccc1NC(=S)NNC(=O)c1ccc2c(c1)OCO2,-19.3%,?,-30.0%,?,-28.2,-0.7%
CC(=O)c1ccc(N2CCN(C(=O)C3CCCN(c4ncnc5c4nc4n5CCCCC4)C3)CC2)cc1 (centres undefined),-13.2%,-9.9%,6.5%,-11.0%,1.2,1.1%
Cc1cc(NC(=O)c2ccc3c(c2)OCCO3)no1,7.08µM*,?,10µM*,?,-80.0*,?
Cc1cccc(NC(=S)Nc2ccccn2)c1C,1.78µM*,?,1.12µM*,1.2%,-2.2,3.7%
CC1=CC(C)[C@H](/C=N/n2c(=O)[nH]c3c([nH]c4ccc(C)cc43)c2=O)C(C)C1 (some centres undefined),-24.3%,7.8%,-5.2%,?,3.7,9.2µM*
c1ccc(-c2nn3c(Cn4cnc5ccccc54)nnc3s2)cc1,11.6%[0.365 µM],-14.0%,0.0708µM*,-0.2%,4.7,-5.6%
Cc1ccc(C)c(N2CCN(C(=O)CCc3nc(-c4ccccc4Br)no3)CC2)c1,.,-1.2%,.,-4.0%,28.1,?
CCn1c(SCC(=O)Nc2ccccc2C)nc2nc3c(cc2c1=O)COC(C)(C)C3,-6.7%,-16.6%,-0.6%,-16.1%,4.3,-3.3%
CC(CS(=O)(=O)c1ccccc1[N+](=O)[O-])N1CCOCC1 (centres undefined),4.3%,-3.0%,-21.6%,?,2.1,-1.4%
CCC(C)c1ccccc1N1CC(C(=O)N2CCN(C(=O)c3ccco3)CC2)CC1=O (centres undefined),.,4.7%,.,9.0%,31.8,9.3%
O=C(O)c1cccc(COc2ccc(CO)cc2Cl)c1,5.01µM*,?,1.78µM*,-9.3%,-28.3,-5.5%
NS(=O)(=O)c1ccc(N2N=C(c3ccccc3)CC2c2cccc(F)c2)cc1 (centres undefined),-14.3%,8.8%,38.0%,4.11µM*,-18.3,2.59µM*
CCC1=Nc2cc(C(=O)NCc3cccnc3)ccc2Sc2ccc(C)cc21,1.9%,?,2.2%,3.66µM*,14.9,2.31µM*
Fc1ccc(CNC(=S)Nc2ccc(Cl)cc2)cc1,15.8µM*,?,7.08µM*,-2.4%[9.22 µM],-4.9,?
COc1cc2ccccc2cc1C(=O)N1CCc2ccccc21,.,-17.1%,.,?,-12.7,16.4µM*
